About 83,000 compounds went through this panel and 20% of them were active in at least one assay; those are over-represented in the sample as a whole.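 Assay: single dose, 48 h. Readout: percent growth (0 = no net growth; negative = cell death). Active: <10.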 Activity calls are given as the source filed them.

The subject of the assay is IGROV1 ovarian. Nature of the assay: NCI-60 one-dose screen, 48 h (100 = growth as untreated, 0 = no growth, -100 = all killed). As to conditions: 10 µM unless noted.
`NC1=CC(=O)c2cccnc2C1=O`: the growth was -53.7% (active).
As for `Cn1c(=O)c2c(nc(Nc3cc(=O)[nH]c(=O)[nH]3)n2Cc2ccccc2)n(C)c1=O`, the growth is 89.4% (inactive).
Then `O=C(c1ccc(Nc2nccc(NCCCNc3ccnc4cc(Cl)ccc34)n2)cc1)N1CCCCC1`, with 39.7% (inactive).
In the case of `COc1c(NC=O)c2c(c([N+](=O)[O-])c1OC)C(=O)OC2`, the growth is 103% (inactive).
Then `COc1ccc(Cl)cc1Nc1nc(C(F)(F)F)ccc1C(=O)N/N=C/c1ccc(N(C)C)cc1`, with 96.4% (inactive).
Then `CC1=C2[C@@H](CC1)[C@]1(C)O[C@@](C3CC3)(C[C@H]1OC(=O)CO)[C@H]2OC(=O)/C=C/c1ccccc1`, with 100% (inactive); and `CC/C=C\C/C=C\C[C@H](O)C/C=C1/C(=O)C=C[C@@H]1C/C=C\CCCC(=O)OC`, with -28.9% (active).
Then `Cc1[nH]c(C(=O)Nc2nc3ccc(NC(=O)CCN)cc3s2)c(Cl)c1Cl`, with 68.4% (inactive).
On to `COc1cc(Cl)cc(-c2nn(C(=O)NS(=O)(=O)c3ccc(Cl)cc3)cc2-c2ccncc2)c1`, for which the growth was 82.6% (inactive).
Turning to `C[C@@H]1O[C@@H](O[C@H]2[C@@H](OC(=O)[C@]34CCC(C)(C)C[C@H]3C3=CC[C@@H]5[C@@]6(C)C[C@H](O)[C@H](O[C@@H]7O[C@H](CO)[C@@H](O)[C@H](O)[C@H]7O)[C@@](C)(CO)[C@@H]6CC[C@@]5(C)[C@]3(C)C[C@H]4O)OC[C@@H](O)[C@@H]2O)[C@H](O)[C@H](O[C@@H]2OC[C@@H](O)[C@H](O[C@@H]3OC[C@](O)(CO)[C@H]3O[C@@H]3OC[C@@H](O)[C@H](O)[C@H]3O)[C@H]2O)[C@H]1O[C@@H]1OC[C@](O)(CO)[C@H]1O`, the growth was 86.4% (inactive).

The record behind these values is PubChem BioAssay (NCI).
